Screening data: PubChem, National Center for Advancing Translational Sciences (NCATS)
Most compounds without a hit are left out; they make up all but 6.1% or so of the library.
D3 ag: qHTS of D3 Dopamine Receptor Agonist: qHTS | D(3) dopamine receptor (Homo sapiens), P35462 | D3R DiscoveRx beta-arrestin cells, luminescence, 90 min | max activation, % | 410,000 tested, 0.58% active | AID 652048, 2013; in the data active = max activation above about 30%; note: 0% is about no effect
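Agonist-mode cell screen: cells plated at 1500/well and incubated overnight at 37 °C, then exposed to library compounds for 90 min at 37 °C. Detection reagent was added for 30–60 min at room temperature, and luminescence was read.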
DRD3 antagonist: qHTS of D3 Dopamine Receptor Antagonist: qHTS; D(3) dopamine receptor (Homo sapiens), P35462; 360,000 tested, 2.5% active; D3R cells, DiscoveRx beta-arrestin luminescence, antagonist mode; hits give low values; max response, negative = inhibition, %; AID 652054, 2013; in the data active = max response below about -50%; inconclusive = no clear call, values can overlap the other calls; note: % is set by controls: 0 for no effect and ±100 for the full control effect
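Cells plated overnight at 1500 cells/well, then exposed to library compounds with dopamine controls for 90 minutes at 37 degrees C. DiscoveRx reagent added for 30–60 minutes at room temperature; luminescence read, quantitative HTS format.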
D1 antag: Antagonist of Human D 1 Dopamine Receptor: qHTS | 360,000 tested, 3.2% active | HEK293 TREx D1 cells, calcium flux, dopamine EC80; hits give low values | activity change, negative = inhibition, % at 10 µM | D(1A) dopamine receptor (Homo sapiens), P21728 | AID 504652, 2011; in the data active = activity change below about -30%; note: % is set by controls: 0 for no effect and ±100 for the full control effect
Target sequence (P21728 whole entry, looked up): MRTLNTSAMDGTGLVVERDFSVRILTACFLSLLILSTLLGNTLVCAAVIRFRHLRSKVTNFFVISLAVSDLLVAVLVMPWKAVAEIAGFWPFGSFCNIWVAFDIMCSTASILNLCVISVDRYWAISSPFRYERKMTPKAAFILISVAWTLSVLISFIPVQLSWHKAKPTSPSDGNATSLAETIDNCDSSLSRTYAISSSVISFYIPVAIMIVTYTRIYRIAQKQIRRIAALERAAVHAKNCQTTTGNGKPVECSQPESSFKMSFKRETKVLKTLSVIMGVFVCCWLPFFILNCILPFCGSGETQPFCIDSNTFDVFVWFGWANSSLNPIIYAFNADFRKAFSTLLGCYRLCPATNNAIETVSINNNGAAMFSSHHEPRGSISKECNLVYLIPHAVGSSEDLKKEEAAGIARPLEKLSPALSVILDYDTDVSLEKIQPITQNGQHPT
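Compound effects on dopamine-evoked calcium signalling were measured in tetracycline-induced HEK293 Trex D1 cells. Dopamine at EC80 followed a 180 s compound pre-read, and fluorescence was tracked kinetically for 180 s more.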
D1 ag: Allosteric Agonists of the Human D1 Dopamine Receptor: qHTS. D(1A) dopamine receptor (Homo sapiens), P21728. HEK293 T-REx D1 cells, calcium flux, agonist mode. activation, % at 2 µM. 360,000 tested, 1% active; in the data active = activation above about 30%; note: 0% is about no effect
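Inducible HEK293 T-REx D1 cells, force-coupled to calcium signalling, were plated at 4000 cells/well with tetracycline and held overnight at 30 C. After no-wash calcium dye loading, compound-evoked calcium rise over 180 s flagged agonists.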
D1 potentiator: Potentiators of Human D1 Dopamine Receptor: qHTS; 360,000 tested, 0.036% active; potentiation, % at 10 µM; D(1A) dopamine receptor (Homo sapiens), P21728; HEK293 TREx D1 cells, calcium flux, dopamine EC20 potentiation; AID 504651, 2011; in the data active = potentiation above about 30%; note: 0% is about no effect
The depositor's hits bear a star; ? = inconclusive; . = no result given; ! = a repeat was not active.

SMILES	D3 ag	DRD3 antagonist	D1 antag	D1 ag	D1 potentiator
Cc1ccc(CN2C(=O)C(CC(C)C)Nc3ncnc(N4CCN(c5ccccc5)CC4)c32)cc1 (centres undefined)	-13	-55*!	.	.	.
O=C(Nc1ccc(CN2CCCCC2)cc1)c1c(F)c(F)c(F)c(F)c1F	-7	5	-15	1	3
COc1ccc(-c2cc(-c3nnc(COC(=O)C4CC4C)o3)c3ccccc3n2)cc1OC (centres undefined)	50*	34	-7	13	-4
Clc1ccc(CN2C3=NCCCN3c3ccccc32)cc1Cl	0	-6	4	15	0
Nc1c2c(nc3ccccc13)N(C1CCCCC1)CC2	0	-83*	-37*	-2	-9
CSc1nc(=O)n(-c2ccccc2)c(C)c1C(C)=O	34*	17	4	2	-2
O=C(Nc1ccccc1)C1CCCCN1S(=O)(=O)c1ccccc1 (centres undefined)	1	0	-5	3	-7
CNC(=O)c1cc2c(-c3ccccc3)nn(C)c2s1	0	-6	-9	9	-2
COc1ccc(OC)c(CCNC(=O)c2nc(-c3ccc(Cl)cc3)n3c2CCCCC3)c1	7	.	5	3	1
Cc1ccc(N/C(N)=N/c2nc3c(c(=O)[nH]2)CCCC3)c(C)c1	-4	?	4	1	-8
CC1CCN(C(=O)CN(C)S(=O)(=O)c2cccc3nsnc23)CC1	1	8	-14	4	-2
COc1ccc(OC)c(CCNC(=O)c2c(C)oc3ncn(C)c(=O)c23)c1	3	.	-31*	1	-7
CCN1CCSc2ccc(C(=O)NCc3ccc(F)cc3)cc21	-20	.	-2	2	2
CCOC(=O)C1=CCC(c2cc3ccc(OC)cc3n2C(=O)OC(C)(C)C)NC1 (centres undefined)	-10	8	.	.	.
CCCN(CC1CC1)c1cc2c(c3c1ccn3C)C1CCC2C1 (centres undefined)	-14	?	.	.	.
O=C(CCCN1CCN(c2ccc(F)cc2)CC1)NC1c2ccccc2CSc2ccccc21 (centres undefined)	-24	.	.	.	.
Cc1ccc(S(=O)(=O)N2CCC(c3nnc(SCCN4CCCC4)n3C)CC2)cc1	-2	-16	3	0	1
Cc1ccsc1C(=O)C1CCCN(Cc2cccn2-c2ccc(Cl)cn2)C1 (centres undefined)	-12	-67*	16	6	-4
Cc1cccc(CSCc2ccc(C(=O)NC3CCCC3)o2)c1	-7	16	-46*	17	-12
CC(OC(=O)c1ccc(NC(=O)CC#N)cc1)C(=O)NC(=O)NC1CCCCC1 (centres undefined)	4	16	-32*	4	7
O=C(NNc1nc2ccc(Cl)cc2s1)c1cc(-c2cccs2)nc2ccccc12	42*	109	-3	-3	-3
O=S(=O)(c1ccc(NC(=S)N/N=C/c2ccc(N3CCOCC3)cc2)cc1)N1CCOCC1	7	2	-44*	2	-7
Cc1cc(Cl)ccc1Oc1nccc(N(C)C)c1C#N	28	6	-37*	10	-11
CCOc1ccc2nc(N(CCCN(C)C)C(=O)c3ccc4c(c3)CCCC4)sc2c1	-23	-84*	-25	24	-10
Cc1ccc(NC(=O)c2ccc(Nc3c([N+](=O)[O-])cc([N+](=O)[O-])cc3[N+](=O)[O-])cc2)cc1	-16	-77*	-26	15	0
SMILES	D3 ag	DRD3 antagonist	D1 antag	D1 ag	D1 potentiator
CNc1snc(C)c1C(=O)OCC(=O)N(C)c1ccccc1	2	12	18	4	6
CCc1ccc(S(=O)(=O)Nc2cccc(-c3ccc4nnc(C)n4n3)c2)s1	2	13	-9	4	-3
CC(=O)NC1CC2CCCC(C1)N2C(=O)Nc1cccc(C(C)=O)c1 (centres undefined)	-1	-8	.	.	.
COCCNc1nc2cc(-c3cccc(Cl)c3)sc2c(=O)n1C	2	15	.	.	.
COc1c(C)cc(Br)cc1C(=O)Nc1ccc(C)cc1[N+](=O)[O-]	-4	-13	-6	4	-2
CCOc1ccc(NC(=O)NC(=O)N(C(C)C)S(C)(=O)=O)cc1	-3	7	-35*	4	-4
COc1ccc(CN2CCN(C(=O)c3cccs3)CC2)c(OC)c1OC	-13	-86*	-34*	5	-3
COc1ccc(C(=O)OC(C(=O)c2ccccc2)c2ccccc2)cc1 (centres undefined)	-2	15	-30*	13	-8
CSc1nc(SCC(=O)NC(c2ccccc2)c2ccccc2)c2c3c(sc2n1)CN(C)CC3	-8	-92*	-1	2	1
CCOc1ccc(NC(=O)Nc2cc(OCC(F)(F)F)cc(OCC(F)(F)F)c2)cc1	4	0	-37*	17	-3
NNC(=O)c1cc2ccccc2[nH]1	-10	-52*	3	3	-2
COc1ccc(Nc2nc(N)c([N+](=O)[O-])c(N3CCCC3)n2)cc1	-1	-15	8	4	-6
Cc1cc(O)c(-c2ccno2)cc1Cl	1	1	-6	6	-1
COc1ccc(OC)c(CN2CCN(Cc3ccc(OC)c(OC)c3OC)CC2)c1	-5	?	.	.	.
COc1ccccc1Nc1nc(NCc2ccco2)c2ccccc2n1	-11	10	-93*	2	-20
O=C(Nc1ccccc1Cl)c1c(F)c(F)c(F)c(F)c1F	-5	-62*	.	.	.
CC(C)(C)OC(=O)CNC(=O)c1[nH]cnc1C(=O)NCCCCCNC(=O)OC(C)(C)C	55*	74	-9	6	-7
CN(Cc1cc(Cl)cc(Cl)c1)CC(C(=O)c1ccccc1)c1ccccc1 (centres undefined)	-4	-23	.	.	.
O=C(CN1CCC(n2nnc3cc(F)ccc32)CC1)NNC(=O)c1ccccc1	-25	?	3	2	-8
Cc1ccc(S(=O)(=O)N(CC(O)CN2CCOCC2)c2cc(Cl)ccc2Cl)cc1 (centres undefined)	-18	-54*	-8	4	2
CS(=O)(=O)N1CCc2cc(C(=O)Nc3cccc(F)c3)ccc21	-12	.	-6	1	0
O=C(c1ccc([N+](=O)[O-])cc1)N1CCC(Cc2ccccc2)CC1	0	-8	-20	7	-6
Cc1cccc(-c2n[nH]nc2C2=CC(=O)CC(C)(C)C2)c1	3	7	.	.	.
